In PubChem BioAssay AID743397 (Broad Institute, 2014):
Screen size: about 340,000 compounds; about 330 (0.097%) were called active.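 The calls were made as follows: active = mean replicate inhibition of at least 30% and at least 1% of replicates passing that level; inconclusive = only one of the two criteria is met; inactive = neither criterion is met.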 What follows is part of a selection rich in actives, with near analogues and random picks from the rest.

These compounds were tested on Voltage-dependent L-type calcium channel subunit alpha-1D (CaV1.3) ICDI/IQ interaction (assay: Primary screen for inhibitors of IQ motif and Ca2+-dependent inactivation inhibitor domain binding in CACNA1D, Förster resonance energy transfer in living cells, single-concentration test (AID 743397;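 also: 0% = median of the neutral control wells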)). Details: HEK cells, CFP/YFP FRET ICDI-IQ, plate reader, 10 min; at 12.3 µM; stronger effect = higher value; percent FRET-ratio fall versus neutral wells.

Compound | inhibition
NC(=O)c1ncn([C@@H]2O[C@H](C(=O)O)[C@@H](O)[C@H]2O)n1 | -4.52% (inactive)
Cc1nc(NC(=O)C(C)(C)C)sc1[N+](=O)[O-] | -3.6% (inactive)
COC(=O)C1=C(C(=O)OC)C2C=C(C(C)C)C1C(=O)C2(C)O (stereo unspecified) | -3.68% (inactive)
CCOC(=O)Cn1c2c(n(-c3ccc(F)cc3)c1=O)C=C(c1ccccc1)[C@@H](C)C(C(=O)N(C)C1CCCCC1)=C2 | -5.25% (inactive)
CC(C)(C)c1ccc(S(=O)(=O)NCC2CCN(C(=O)C(=O)c3cc4ccccc4o3)CC2)cc1 | -8.19% (inactive)
COc1ccc(C2CC(c3cccs3)=NN2C(=O)CSc2nnc(N)s2)cc1OC (stereo unspecified) | -6.31% (inactive)
CC(=O)Nc1ccc(OC(=O)COc2ccc(Br)cc2)cc1 | -4.58% (inactive)
Nc1nc2c(ncn2[C@@H]2O[C@H](C(=O)N[C@@H](Cc3ccccc3)C(=O)NCc3ccccc3)[C@@H](O)[C@H]2O)c(=O)[nH]1 | -5.12% (inactive)
CCOC(=O)c1cccc(NC(=O)C2CCCN(S(=O)(=O)c3cnc[nH]3)C2)c1 (stereo unspecified) | -9.58% (inactive)
CCCCCCCCCOC1OC(CO)C(O)C(O)C1NC(C)=O (stereo unspecified) | -5.79% (inactive)
C=CCN=C1NC(c2cccc(C(F)(F)F)c2)C(C(=O)OC)=C(C)N1C (stereo unspecified) | -4.33% (inactive)
CCN1C(=O)N[C@@H]2C[C@H](C(=O)N3CCCC3)[C@H](C)[C@H](c3ccccc3)C[C@@H]21 | -3.87% (inactive)
C[C@H]1CN([C@@H](C)CO)C(=O)CCCn2nncc2CO[C@@H]1CN(C)C(=O)Nc1ccc(N2CCN(C)CC2)cc1 | -5.58% (inactive)
CC[C@H](NC(=O)[C@H](Cc1ccccc1)NC(=O)[C@H]1O[C@@H](n2cnc3c(=O)[nH]c(N)nc32)[C@H](O)[C@@H]1O)c1ccccc1 | -7.74% (inactive)
CCOC(=O)c1oc2c(CN3CCN(C)CC3)c(O)ccc2c(=O)c1-c1ccc(Br)cc1 | -4.95% (inactive)
Nc1[nH]c(C(=O)c2ccccc2)c(-c2ccc(Cl)cc2Cl)c1C(=O)c1ccccc1 | -17.7% (inactive)
CN1C(=O)C2CC(O)C(SC3CC4C(=O)N(C)C(=O)C4CC3O)CC2C1=O (stereo unspecified) | -4.52% (inactive)
CC(C)CNc1cccc2c1S(=O)(=O)N[C@H](C)CO2 | -7.79% (inactive)
COc1cccc(N2CCN(C(=O)C3CCCN(S(=O)(=O)c4cnc[nH]4)C3)CC2)c1 (stereo unspecified) | 46.8% (active)
Cc1nc2c(OCc3ccc(Cl)cc3Cl)cccn2c1N(C)CC1CC1 | -6.39% (inactive)
Brc1ccc(COCCc2cn(Cc3ccccc3)c3ccccc23)cc1 | -2.59% (inactive)
CN1CCCc2nc(-c3ccccc3)ccc21 | -4.26% (inactive)
O=C(NN=Cc1ccco1)C(=O)Nc1ccc(Cl)c([N+](=O)[O-])c1 | -13% (inactive)
CCOc1ccccc1C(=O)N1CCC[C@@H]1C(=O)N1CCC[C@H]1C(=O)NCc1ccccc1 | -4.37% (inactive)
C#CCN([C@@H](C)C(=O)OCC)S(=O)(=O)c1ccc(Br)cc1F | -4.44% (inactive)
COC(=O)[C@]12C[C@H](CC(=O)NCc3cccc(C(F)(F)F)c3)C(=O)N(Cc3ccc4c(c3)OCO4)C1=C[C@H](COCc1ccccc1)O[C@@H]2C | -9.09% (inactive)

Compound | inhibition
CCCCc1c(-c2ccc(Br)cc2)ncn1CCc1ccccc1OC | -9.97% (inactive)
O=C(NNC(=O)c1ccc(Cl)nc1)c1ccc(Br)cc1 | -6.15% (inactive)
CC1CCN(C(=O)c2ncn3c2C(=O)N[C@@H](C)C3)CC1 | -3.16% (inactive)
N#Cc1c(N)sc2c1CCN(C(=O)OCc1ccccc1)C2 | -7.05% (inactive)
COCc1[nH]nc2c1C(c1ccccc1)N(c1ccccc1)C2=O (stereo unspecified) | -4.04% (inactive)
CC(=O)NC(=S)NNC(=O)c1ccc(Br)cc1 | 74.6% (active)
CCN(CC)CCOCCOc1ccc(Cl)c2ccccc12 | -5.65% (inactive)
CCCCCCCCN1C(=O)[C@@H](CC(=O)NCCCC)C[C@@]2(C(=O)OC)C1=C[C@H](C(C)(C)C)O[C@@H]2C | -9.75% (inactive)
CCCCC[C@H](C)N1C[C@@H](COCc2ccccc2)Oc2cc(N3CC[C@@H](N(C)C)C3)ccc2S1(=O)=O | -7.78% (inactive)
Cc1cccc(N2CCN(C(=O)C3CCN(S(=O)(=O)c4cnc[nH]4)CC3)CC2)c1C | -5.87% (inactive)
Cc1noc(C)c1NC(=O)Nc1ccc2c(c1)C(=O)N([C@H](C)CO)C[C@H](C)[C@H](CN(C)Cc1ccncc1)OCCCC[C@@H](C)O2 | -5.78% (inactive)
CC[C@H](C)[C@H]1CNC(=O)C(=O)N1CC1CCN(CCc2ccc(OC)c(OC)c2)CC1 | -5.2% (inactive)
CCOc1ccc(C2C3=C(CCCC3=O)N(CC(=O)O)C3=C2C(=O)CCC3)cc1 | -13.8% (inactive)
CNC(=S)NNC(=O)c1ccc(N(C)C)cc1 | -4.61% (inactive)
C=CCN=C1NC(c2ccccc2)C(C(=O)OC)=C(C)N1Cc1ccc(C(F)(F)F)cc1 (stereo unspecified) | -6.18% (inactive)
Cc1ccc2nc(-c3ccc(CN4CCC(n5cc(-c6ccccc6)[nH]c5=O)CC4)cc3)c(-c3ccccc3)nc2c1 | -15.6% (inactive)
CN(C)C(=O)N1CCN(C(=O)[C@@H](Cc2ccccc2)NC(=O)[C@H]2O[C@@H](n3ccc(N)nc3=O)[C@H](O)[C@@H]2O)CC1 | -3.39% (inactive)
COC(=O)[C@]1(Cc2ccccc2)NC=C(C(=O)c2ccccc2)[C@@H]1c1cccc(OC)c1 | -4.9% (inactive)
CC(C)CNc1cccc2c1S(=O)(=O)N[C@H](CC(C)C)CO2 | -5.08% (inactive)
CC(=O)Nc1cccc(-c2cc(NC=O)c3ncc(-c4ccc(F)c(Cl)c4)n3c2)c1 | -10.8% (inactive)
CCOC(=O)N1CCN(C(=O)C[C@H]2C[C@@]3(C(=O)OC)C(=C[C@H](C4CCCC4)O[C@@H]3C)N(Cc3ccccc3)C2=O)CC1 | -8.9% (inactive)
CCOC(=O)[C@]12CCC=C1N(Cc1ccco1)C(=O)[C@H](CC(=O)NCc1cccc(C(F)(F)F)c1)C2 | -5.22% (inactive)
CCS(=O)(=O)c1ccc(O)c(NC(=O)COc2ccc(Cl)cc2)c1 | -1.51% (inactive)
Cc1cc(NCCc2c[nH]c3ccccc23)ccc1Oc1cccnc1 | -8.52% (inactive)
COc1ccc(C2CC(c3cccs3)=NN2c2nc(C)c(C(C)=O)s2)cc1OC (stereo unspecified) | 168% (active)
COC(=O)C1=C(C)N(Cc2cccc(C(F)(F)F)c2)C(=NCc2ccccc2)NC1c1ccc(Cl)cc1 (stereo unspecified) | -3.3% (inactive)

Compound | inhibition
CC(=O)c1ccc(-c2cnc3c(NC=O)cc(-c4cccc(NS(C)(=O)=O)c4)cn23)cc1 | -5.47% (inactive)
O=C1[C@@H](c2ccccc2)[C@@H](c2ccccc2)N1c1ccccc1 | -7.31% (inactive)
CCOCCCNc1c(CC)c(C)c(C#N)c2nc3ccccc3n12 | 61% (active)
COc1ccc(S(=O)(=O)Nc2ccc3c(c2)C(=O)N([C@H](C)CO)C[C@H](C)[C@@H](CN(C)C)OCCCC[C@H](C)O3)cc1 | -5.26% (inactive)
COc1cccc(CC(=O)N2CCN(C(=O)C(=O)c3cccc(C(F)(F)F)c3)CC2)c1 | -9.3% (inactive)
C[C@H](O)[C@@H]1C(=O)N2CCc3c([nH]c4c(-c5ccc6c(c5)OCO6)cccc34)[C@@H]2C[C@@H]1N(C)C(=O)c1ccco1 | -4.05% (inactive)
COC(=O)[C@@]12C[C@@H](CC(=O)NCCCCc3ccccc3)C(=O)N(Cc3ccccc3)C1=CCC(C)(C)C2 | -17% (inactive)
O=C(C(=O)N1CCC(CNC(=O)c2cccnc2Cl)CC1)c1cccs1 | -10.2% (inactive)
Cc1ccc(C)c(N2C(=O)CS/C2=N\NC(=O)c2ccccc2Cl)c1 | -8.17% (inactive)
CC(=O)c1ccc(S(=O)(=O)NCC2CCN(C(=O)C(=O)c3cccs3)CC2)cc1 | -7.65% (inactive)
O=C(N[C@H](C(=O)N1CCC[C@H]1C(=O)NCCc1ccccc1Cl)c1ccccc1)c1ccccc1 | -4.64% (inactive)
O=S1(=O)c2c(cccc2N2CCCC2)O[C@H](COCc2ccccc2)CN1C1CC1 | -7.56% (inactive)
CN[C@H]1C[C@H]2c3[nH]c4c(-c5ccccc5)cccc4c3CCN2C(=O)[C@H]1[C@H](C)O | -3.8% (inactive)
CC(C)(C)C(c1nc2ccccc2[nH]1)n1c(Cc2csc3ccccc23)nc2ccccc21 (stereo unspecified) | -10% (inactive)
Cc1ccc(NC(=O)N2c3ccccc3SC2c2ccco2)c(C)c1 (stereo unspecified) | -10.9% (inactive)
Fc1ccc(-c2ccc(NCCN3CCOCC3)nn2)cc1 | -2.08% (inactive)
COCCCn1c(C(=O)NC2CCCCC2)cc2c(=O)n3cccc(C)c3nc21 | -7.34% (inactive)
COC(=O)C1=C(C)N(Cc2cccc(C(F)(F)F)c2)C(=NCc2cccc(C(F)(F)F)c2)NC1c1ccccc1C(F)(F)F (stereo unspecified) | -2% (inactive)
Clc1cccc2c1C1CC2CCN1Cc1ccccc1 (stereo unspecified) | -3.78% (inactive)
CCCn1c(=O)c(-c2ccccc2)c(O)c2ccccc21 | -7.92% (inactive)
O=C(Nc1cccc([N+](=O)[O-])c1)Nn1cnnc1 | -5.3% (inactive)
COc1ccccc1-c1ccc([C@@H]2C[C@H]3[C@H](CON3C)CN2S(=O)(=O)c2cc(Cl)cc(Cl)c2)cc1 | -4.02% (inactive)
CCOC(=O)c1oc2c(CN3CCN(CCO)CC3)c(O)c(CC)cc2c(=O)c1-c1nc2ccccc2s1 | 37% (active)
CCCCCCCCN1C(=O)[C@@H](CC(=O)N2CCN(C(=O)OCC)CC2)C[C@@]2(C(=O)OC)C1=C[C@H](C1CCCC1)O[C@@H]2C | -9.25% (inactive)
